Test results published in PubChem BioAssay (NCI).
Where “and” joins values, the source holds several entries; their conditions need not be identical. Identical values can stand only once. About 83,000 compounds went through this panel and 20% of them were active in at least one assay; those are over-represented in the sample as a whole.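 The test compound was applied at a single concentration to cells in 96-well plates for 48 hours, and percent growth was recorded.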 Calls of active or inactive are those of the source. How the source made its calls: active means growth percent below 10; inactive means the rest.

Assays:
Test in all cases: NCI-60 one-dose screen, 48 h (100 = growth as untreated, 0 = no growth, -100 = all killed)
Details in all cases: 10 µM unless noted
[1] = tested on: SK-MEL-2 melanoma
[2] = tested on: EKVX NSCLC
[3] = tested on: SN12C renal
[4] = tested on: UO-31 renal
[5] = tested on: TK-10 renal
[6] = tested on: ACHN renal
[7] = tested on: CAKI-1 renal
[8] = tested on: A498 renal
[9] = tested on: CCRF-CEM leukemia
[10] = tested on: MOLT-4 leukemia
[11] = tested on: SR leukemia
[12] = tested on: RPMI-8226 leukemia
[13] = tested on: OVCAR-8 ovarian
[14] = tested on: OVCAR-4 ovarian
[15] = tested on: SK-OV-3 ovarian
[16] = tested on: IGROV1 ovarian
[17] = tested on: OVCAR-3 ovarian
[18] = tested on: HS 578T breast
[19] = tested on: NCI/ADR-RES ovarian
[20] = tested on: OVCAR-5 ovarian

Row | Structure (SMILES) | growth [1] | growth [2] | growth [3] | growth [4] | growth [5] | growth [6] | growth [7] | growth [8] | growth [9] | growth [10] | growth [11] | growth [12] | growth [13] | growth [14] | growth [15] | growth [16] | growth [17] | growth [18] | growth [19] | growth [20]
1 | OCc1cc(CN2CCCCC2)c(O)c2ncccc12 | 81.3% (inactive) | 65.5% (inactive) | 59.9% (inactive) | 17.7% (inactive) | 31% (inactive) | 20.7% (inactive) | 13% (inactive) | 91.8% (inactive) | 29.5% (inactive) | 36% (inactive) | 27% (inactive) | 71.9% (inactive) | 50.5% (inactive) | 34.9% (inactive) | 49.4% (inactive) | 52.7% (inactive) | 45% (inactive) | 85.6% (inactive) | 8.71% (active) | 
2 | CN(Cc1ccccc1)c1nc(Cl)c(C2CC(c3ccc4c(c3)OCO4)=NN2c2cc(Cl)cc(Cl)c2)s1 (stereo unspecified) | 101% (inactive) | 95.1% (inactive) | 99.1% (inactive) | 87.5% (inactive) | 119% (inactive) | 97% (inactive) | 84.3% (inactive) | 115% (inactive) | 97.1% (inactive) | 107% (inactive) | 98.6% (inactive) | 83.7% (inactive) | 105% (inactive) | 90.1% (inactive) | 92.9% (inactive) | 95.3% (inactive) | 103% (inactive) | 96.5% (inactive) | 104% (inactive) | 
3 | CCOC(=O)c1c(-c2ccc(C)cc2)c(C#N)c(=O)n(-c2cccc(C(F)(F)F)c2)c1N | 116% (inactive) | 98.8% (inactive) | 95.1% (inactive) | 81.6% (inactive) | 112% (inactive) | 96.7% (inactive) | 91.2% (inactive) | 106% (inactive) | 101% (inactive) | 104% (inactive) | 102% (inactive) | 104% (inactive) | 103% (inactive) | 106% (inactive) | 108% (inactive) | 107% (inactive) | 106% (inactive) | 105% (inactive) | 109% (inactive) | 
4 | CCCCCCCCCCCCCCCC[N+](C)(C)CCN(Cc1ccc(OC)cc1)c1ncccn1 | 59.8% (inactive) | -84.6% (active) | -57.9% (active) and 34% (inactive) | 9.57% (active) and 80.3% (inactive) | -90.3% (active) and 71.7% (inactive) | 45.7% (inactive) and 67% (inactive) | 44.1% (inactive) | -70.4% (active) | -53.1% (active) and 23.7% (inactive) | -52% (active) and 23.9% (inactive) | -45.2% (active) and 56.8% (inactive) | 27.2% (inactive) | -72.8% (active) and 56.4% (inactive) | -8.05% (active) and 31.3% (inactive) | 14.6% (inactive) and 67.4% (inactive) | -70.4% (active) | -100% (active) and 45.5% (inactive) | -72.9% (active) and 84.5% (inactive) | 72.2% (inactive) and 105% (inactive) | 
5 | O=C(Nc1ncc(Cc2cccc(C(F)(F)F)c2)s1)c1ccc2c(c1)OCCO2 | 40.1% (inactive) | 30.7% (inactive) | 35.3% (inactive) | 47.7% (inactive) | 44.9% (inactive) | 29.8% (inactive) | 24.6% (inactive) | -2.08% (active) | 17.8% (inactive) | 9.32% (active) | 6.85% (active) | 17.6% (inactive) | 23.2% (inactive) | 37.1% (inactive) | 35.3% (inactive) | 23.4% (inactive) | -8.1% (active) | 21.4% (inactive) | 7.71% (active) | 
6 | [2H]C([2H])([2H])Oc1cccc(/C=C/C(=O)/C=C(/C=C/c2cccc(OC([2H])([2H])[2H])c2OC([2H])([2H])[2H])OB(F)F)c1OC([2H])([2H])[2H] | 116% (inactive) | 93.6% (inactive) | 74% (inactive) | 51.5% (inactive) | 99.9% (inactive) | 51.5% (inactive) | 58.1% (inactive) | 117% (inactive) | 4.12% (active) | 15.6% (inactive) | 23.3% (inactive) | 46% (inactive) | 20.6% (inactive) | 71.5% (inactive) | 105% (inactive) | 73.3% (inactive) | 39.2% (inactive) | 91.9% (inactive) | 50.6% (inactive) | 
7 | Nc1ccc(-c2ccc(N)c(Br)c2)cc1Br | 44% (inactive) | 59% (inactive) | 45.7% (inactive) | 35% (inactive) | 75.6% (inactive) | 76.5% (inactive) | 50.3% (inactive) | 74.5% (inactive) | 19.6% (inactive) | 27.2% (inactive) | 20.7% (inactive) | 29% (inactive) | 59.2% (inactive) | 75.5% (inactive) | 64.4% (inactive) | 47% (inactive) | 51.4% (inactive) | 79.5% (inactive) | 29.2% (inactive) | 
8 | Clc1ccc2c(NCCN3CCN(c4ccnc(N5CCCC5)n4)CC3)ccnc2c1 | 92.4% (inactive) | 63% (inactive) | 57.2% (inactive) | 25.8% (inactive) | 52.5% (inactive) | 55.6% (inactive) | 27.7% (inactive) | 51.5% (inactive) | 51.1% (inactive) | 47.2% (inactive) | -12.2% (active) | -10.6% (active) | 36.8% (inactive) | 57.8% (inactive) | 90% (inactive) | 47.8% (inactive) | 40.8% (inactive) | 76.4% (inactive) | 49% (inactive) | 
9 | CC1=CC=C(NC(=O)/C=C/c2ccccc2)CC1Nc1nccc(-c2cccnc2)n1 (stereo unspecified) | 28.2% (inactive) | 67.4% (inactive) | 50.3% (inactive) | 65.2% (inactive) | 107% (inactive) | 50.3% (inactive) | 32.5% (inactive) | 24.7% (inactive) | 19.4% (inactive) | 26% (inactive) | 15.3% (inactive) | 17.2% (inactive) |  | 70% (inactive) | 57.6% (inactive) | 54.7% (inactive) | 19.9% (inactive) | 44.5% (inactive) | 47.6% (inactive) | 96.8% (inactive)
10 | Cc1n(Cc2ccc3ccccc3c2)c(Cl)c(Cl)[n+]1Cc1ccc2ccccc2c1 | 25.5% (inactive) | 51.1% (inactive) | 30.7% (inactive) | 72.1% (inactive) | 52.5% (inactive) | 80.8% (inactive) | 29.2% (inactive) | 40.3% (inactive) | 14% (inactive) | 25.4% (inactive) | 6.73% (active) | -16.8% (active) | 19.1% (inactive) | 3.21% (active) | 65.5% (inactive) | -8.24% (active) | 5.54% (active) | 46.6% (inactive) | 98.8% (inactive) | 
11 | Cc1ccc2c(c1)C(C)Cc1c(ncnc1-n1cnc3cc(C)ccc31)N2C (stereo unspecified) | -1.91% (active) | 47.2% (inactive) | 31.6% (inactive) | 31% (inactive) | 48.7% (inactive) | 26.6% (inactive) | 24.6% (inactive) | 12.2% (inactive) | 11.4% (inactive) | 12% (inactive) | 1.44% (active) | -0.691% (active) | 0.0907% (active) | 61.7% (inactive) | 5.86% (active) | 21.9% (inactive) | 20.2% (inactive) | 31.6% (inactive) | 5.12% (active) | 
12 | COc1cc(Nc2nc3ccccc3cc2C(=O)Nc2ccc(F)c(F)c2)cc(OC)c1OC | 48.2% (inactive) | 30% (inactive) | 12.5% (inactive) | 21.8% (inactive) | 47.8% (inactive) | 5.68% (active) | 46.5% (inactive) | -3.64% (active) | 24.7% (inactive) | 14.2% (inactive) | 29.6% (inactive) | 21.8% (inactive) |  | 23% (inactive) | 42.2% (inactive) | 30.8% (inactive) | 10.6% (inactive) | 61.2% (inactive) | 6.91% (active) | 63.9% (inactive)
13 | O=C(/C=C/c1ccc(Cl)s1)c1ccc(Cl)s1 | 100% (inactive) and 109% (inactive) | 98.3% (inactive) | 93.3% (inactive) and 91% (inactive) | 82.8% (inactive) | 94.9% (inactive) and 88.9% (inactive) | 93.9% (inactive) and 101% (inactive) | 92.4% (inactive) | 97.8% (inactive) | 94.8% (inactive) and 90.7% (inactive) | 95.1% (inactive) and 88.9% (inactive) | 78.3% (inactive) and 87% (inactive) | 89.9% (inactive) and 66.8% (inactive) |  | 84.5% (inactive) | 94.5% (inactive) and 102% (inactive) | 88.9% (inactive) | 97.3% (inactive) and 99.3% (inactive) | 96.8% (inactive) | 104% (inactive) and 99.1% (inactive) | 86.5% (inactive) and 101% (inactive)
14 | O=C(O)c1ccccc1Cc1ccc(F)c2ccccc12 | 101% (inactive) and 119% (inactive) | 107% (inactive) | 107% (inactive) and 97.9% (inactive) | 77.7% (inactive) and 89.1% (inactive) | 107% (inactive) and 109% (inactive) | 99.3% (inactive) and 102% (inactive) | 94.9% (inactive) and 100% (inactive) | 99.3% (inactive) and 97.4% (inactive) | 98.8% (inactive) and 96.3% (inactive) | 93.7% (inactive) and 107% (inactive) | 107% (inactive) and 100% (inactive) | 110% (inactive) and 96.2% (inactive) |  | 110% (inactive) and 96.6% (inactive) | 102% (inactive) and 122% (inactive) | 113% (inactive) and 119% (inactive) | 98.6% (inactive) and 108% (inactive) | 95% (inactive) and 103% (inactive) | 114% (inactive) and 110% (inactive) | 112% (inactive) and 96.7% (inactive)
